Results filed as inconclusive are left out. The source holds several records for some structures; these can differ, active in one and inactive in another. The source made the active and inactive calls. Rule for the calls: active = hit-call score of the fitted dose curve at least 0.9, where 1 is the maximum; inconclusive = response in the unintended direction; inactive = score below 0.9.

Chain of Cellular tumor antigen p53 (Homo sapiens) (P04637 whole entry, looked up, the tested form may be a part): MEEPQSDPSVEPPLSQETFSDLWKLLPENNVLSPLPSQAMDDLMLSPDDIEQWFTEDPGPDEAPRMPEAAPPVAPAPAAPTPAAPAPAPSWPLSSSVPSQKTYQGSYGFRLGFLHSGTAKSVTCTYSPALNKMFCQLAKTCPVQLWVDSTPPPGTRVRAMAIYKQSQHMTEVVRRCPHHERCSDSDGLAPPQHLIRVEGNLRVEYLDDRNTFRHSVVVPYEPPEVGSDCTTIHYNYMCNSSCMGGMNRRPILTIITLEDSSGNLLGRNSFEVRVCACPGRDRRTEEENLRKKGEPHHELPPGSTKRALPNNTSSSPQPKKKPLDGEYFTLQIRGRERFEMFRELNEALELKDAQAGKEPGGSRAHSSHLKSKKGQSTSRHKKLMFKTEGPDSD

The target of the test is Cellular tumor antigen p53 (Homo sapiens) (UniProt P04637). In words: TOX21_p53_BLA_p4_ratio: Tox21 HCT-116 p53 Agonism Beta-lactamase Assay, Ratio, Phase 4 (AID 2283601). An excerpt:
TOX21_p53_BLA_p4 is a cell-based, single-readout assay that uses HCT116, a human intestinal cell line, […] in a 1536-well plate.TOX21_p53_BLA_p4_ratio is an assay readout measuring reporter gene via receptor activity and designed using inducible reporter (beta lactamase induction) detected with GAL4 b-lactamase reporter gene. The signal is derived from the ratio of cleaved (ch2) to uncleaved (ch1)reporter gene substrate used as the measure of target activity.Data from the assay component TOX21_p53_BLA_p4_ratio was analyzed into 1 assay endpoint. This assay endpoint, TOX21_p53_BLA_p4_ratio, was analyzed in the positive analysis fitting direction relative to DMSO as the negative control and baseline of activity. Using a type of inducible reporter, gain-of-signal activity can be used to understand changes in the reporter gene as they relate to the gene TP53. Furthermore, this assay endpoint can be referred to as a primary readout, because this assay has produced multiple assay endpoints where this ratio serves a reporter gene function to understand target activity. To generalize the intended target to other relatable targets, this assay endpoint is annotated to the DNA binding intended target family, where the subfamily is tumor suppressor.
Thawing Method: Place 14 mL of pre-warmed thaw medium into a 15 mL of conical tub. Remove the vial of cells to be thawed from liquid nitrogen and thaw rapidly by placing at 37C in a water bath with gentle agitation for 1-2 minutes. Decontaminate the vial by wiping with 70% ethanol before opening in a biological safety cabinet. Transfer the vial contents drop-wise into 14 mL of thaw medium in a sterile 15-mL conical tub. Centrifuge cells at 900 rpm for 4 minutes and resuspend in thaw medium. Transfer contents to the T75 tissue culture flask containing Thaw Medium and place flask in a humidified 37C/5% CO2 incubator. Switch to growth medium at first passage.Propagation Method: Aspirate medium, rinse once in DPBS, add 0.25% Trypsin/EDTA and swirl to coat the cell evenly. Add an equal volume of Growth Medium to inactivate Trypsin after 2-3 minutes incubation at 37C. Centrifuge cells at 900 rpm for 4 minutes and resuspend in growth medium. Cell should be passage or fed at least twice a week.Assay Protocol: Harvest cells from culture in growth medium and resuspend in assay medium. 2.2 Dispense 4000 cells/5 uL/well into 1536-well black/clear bottom plates using a Multidrop dispenser. After the cells were incubated at 37C for 5 hours, 23 nL of compounds dissolved in DMSO were transferred to the assay plate by a PinTool resulting in a 217-fold dilution. Incubate the plates for 16 hours at 37C, 5% CO2. Add 1 uL of 6X LiveBLAzer FRET B/G (CCF4-AM) Substrate Mixture to each well using a BioRAPTR dispenser and incubate the plates at room temperature for 2 hours. Measure fluorescence intensity at 460 and 530 nm emission and 405 nm excitation by an Envision detector. Data is expressed as the ratio of 460nm/530nm emissions. Add 4 uL of Cell-titer Glo to each well using BioRAPTR and incubate the plates at room temperature for 2 hours. Measure fluorescence intensity by a VewLux plate reader.
On to `CC(C)[C@@H]1CC[C@@H](C)C[C@H]1OC(=O)c1ccccc1O`, for which the outcome was inactive. Still for that read-out and setting: under `O=C(O[C@H]1CN2CCC1CC2)N1CCc2ccccc2[C@@H]1c1ccccc1` stands “inactive”. For the molecule `CCOC(=O)CC#N`, the outcome was inactive.

Consider `CCCCCCCCCCCCCCC(=O)O`, for which the result was inactive. As to `COc1ccccc1N1CCN(CCCNc2cc(=O)n(C)c(=O)n2C)CC1`, the result was inactive. Turning to `COCCCN`, the result was inactive.

Consider `CC(=O)NCc1c(I)c(NC(C)=O)c(I)c(C(=O)O)c1I`, for which the result was inactive.

Take `COC(=O)/C=C\C(=O)OC`: the result was inactive.

With `COc1cc2c(Nc3ccc(Br)cc3F)ncnc2cc1OCC1CCN(C)CC1`, the result was inactive. For `COc1cc(NS(=O)(=O)c2ccc(N)cc2)ncn1`, the result was inactive.

Take `Cc1cc(O)c(C(C)(C)C)cc1Sc1cc(C(C)(C)C)c(O)cc1C`: the concentration at half-maximal activity (AC50) was 31.5 µM (active). As to `FC(F)(F)C(Cl)Br` (stereo not given), the outcome was inactive. Still for that read-out and setting: under `CCCN1C[C@H](CSC)C[C@@H]2c3cccc4[nH]cc(c34)C[C@H]21` stands “inactive”; under `CC(C)Nc1cccnc1N1CCN(C(=O)c2cc3cc(NS(C)(=O)=O)ccc3[nH]2)CC1`, “inactive”. With `CC(=O)O[C@]1(C(C)=O)CC[C@H]2[C@@H]3C=C(Cl)C4=CC(=O)CC[C@]4(C)[C@H]3CC[C@@]21C`, the outcome was inactive and the half-maximal activity concentration (AC50) is 38 µM (active). Take `Nc1nc(Cl)nc2c1ncn2[C@@H]1O[C@H](CO)[C@@H](O)[C@@H]1F`: the AC50 was 0.155 µM (active). With `NC(N)=NCC1COc2ccccc2O1` (stereo not given), the outcome was inactive.

Take `O=[N+]([O-])c1ccc(/C=N\O)o1`: the outcome was inactive. As to `Cc1[nH]c(=O)c(C#N)cc1-c1ccc2nccn2c1`, the outcome was inactive. Take `COc1cc(OC)cc(OC)c1`: the result was inactive.

Take `Cc1cc(-n2c(=O)[nH]c(=O)n(C)c2=O)ccc1Oc1ccc(S(=O)(=O)C(F)(F)F)cc1`: the outcome was inactive. Same read-out and setting: under `O=Cc1cccc(Br)c1` stands “inactive”; under `CC(C)(C)NCC(O)CSc1nc(-c2ccc(C(N)=O)s2)cs1` (stereo not given), “inactive”. For `CN(C)CCCN1c2ccccc2Sc2ccc(C(F)(F)F)cc21`, the AC50 was 10.1 µM (active). Take `CCCc1c(OCCCCc2nn[nH]n2)ccc(C(C)=O)c1O`: the outcome was inactive and the concentration at half-maximal activity (AC50) is 25.2 µM (active). Consider `C=CC(=O)O`, for which the outcome was inactive.

As for `CCc1nn(CCCN2CCN(c3cccc(Cl)c3)CC2)c(=O)n1CCOc1ccccc1`, the outcome was inactive. As to `Nc1ccc(C(=O)Oc2ccccc2)c(O)c1`, the outcome was inactive.

For `CC1(C)S[C@@H]2[C@H](NC(=O)Cc3ccccc3)C(=O)N2[C@H]1C(=O)O` (tested in a mixture with another compound), the outcome was inactive. As for `CC(O)Cn1cnc2c1c(=O)n(C)c(=O)n2C` (stereo not given), the outcome was inactive. As to `CC(N)C12CC3CC(CC(C3)C1)C2` (stereo not given), the outcome was inactive. For the molecule `C[C@@H]1O[C@@H](OC[C@H]2O[C@@H](Oc3c(-c4ccc(OCCO)c(OCCO)c4)oc4cc(OCCO)cc(O)c4c3=O)[C@H](O)[C@@H](O)[C@@H]2O)[C@H](O)[C@H](O)[C@H]1O`, the outcome was inactive. For the molecule `O[C@@H]([C@H](O)[C@H](O)CBr)[C@H](O)CBr`, the outcome was inactive.

In the case of `O=C(c1ccccc1O)c1ccccc1O`, the result was inactive.

For `O=C(O)c1ccccc1[N+](=O)[O-]`, the result was inactive. Take `CCN(CC)CCNC(=O)c1ccc(NC(C)=O)cc1`: the outcome was inactive. For the molecule `c1ccc(COCc2ccccc2)cc1`, the result was inactive.

On to `CN[C@H](CC(C)C)C(=O)N[C@H]1C(=O)N[C@@H](CC(N)=O)C(=O)N[C@H]2C(=O)N[C@H]3C(=O)N[C@H](C(=O)N[C@H](C(=O)O)c4cc(O)cc(O)c4-c4cc3ccc4O)[C@H](O)c3ccc(c(Cl)c3)Oc3cc2cc(c3O[C@@H]2O[C@H](CO)[C@@H](O)[C@H](O)[C@H]2O[C@H]2C[C@](C)(N)[C@H](O)[C@H](C)O2)Oc2ccc(cc2Cl)[C@H]1O`, for which the result was inactive.

For orientation: AC50 means the concentration at which the activity in the assay is half-maximal.

The values above are taken from PubChem BioAssay (EPA / NIEHS).
